One assay addresses ABHD8. As to the kind of experiment: pooled miR-30 sensor sort-seq; sequence = guide strand. The following applies: shRNA.
In turn, TCACCTTGTGCACTAGGTCTGG had a sensor-assay potency score (higher = more potent) of -0.472. TTGACCTCTACAAAGGTGTAGC displayed a sensor-assay potency score (higher = more potent) of -0.315. Still for that read-out and setting: with TTCGCTTCTTGGCATAGCGCTT the figure was -0.977; with TTTTCCACCAGCAACCGCCCAT, -0.43.

With TTGCGGTACACGGTGATCCGGC, the sensor-assay potency score (higher = more potent) is -0.925. TTTGCAGCTAGTGATGCGCTTC returned a sensor-assay potency score (higher = more potent) of -0.147. Still for that read-out and setting: for TACAAAGGTGTAGCCATCGCTG the value was -0.814. Still for that read-out and setting: with AAACTTATCGTGCATGCCGTGG the figure was -1.36; with TTAACAGCTGCTTCTCCTTGGC, -0.231. Still for that read-out and setting: with TTGAAGATTGAGCAGAAGCTGG the figure was -0.887.

The target in the next assay is ACACB. Described as above. The following applies: shRNA.
On to TTCAGTAGTGAATCCGCTGGGA, for which the sensor-assay potency score (higher = more potent) came out at 0.353. Same read-out and setting: with TTGATCTTGACCTCAGCCTGTA the figure was 0.316; with TTGTCATAAACATCTTCTGGGA, -0.671; with TTATCAGATCTTTCTTTCGGAA, -0.751. On the same count and under the same terms, with TTGGATGTGTAGACCTCTCTTC the figure was 0.36; with TATCACACACTTGTCGTAGTGG, 0.451; with TTTGTCTGCATACATTTCTATG, -1.38. On the same count and under the same terms, with TGTATCTGGACTCTCCTCCTTC the figure was -0.0476; with TTTATCAGATCTTTCTTTCGGA, 0.775. Consider TACTTGTCTGAAAAGGATCGGG, for which the sensor-assay potency score (higher = more potent) stood at 0.16. For TTTGCTTCTGATTTACTCTTGG, the sensor-assay potency score (higher = more potent) stood at 0.795. In turn, TTACTCTTGGTGATCGGCTTGG came in with a sensor-assay potency score (higher = more potent) of 0.104. On to TTGTAAGCTGGATCGATCCTTC, for which the sensor-assay potency score (higher = more potent) is -0.276. On the same count and under the same terms, with TAATTTCTTGAGGTTCTCGGGG the figure was -0.145; with TTTATCACACACTTGTCGTAGT, 0.458. Sequence TTCTTGTCTTCTTTGGAGGGGG gave a sensor-assay potency score (higher = more potent) of -0.0633. Still for that read-out and setting: with TTCTCAAACACACACGTCTTAT the figure was -1.28; with TAGAGGTATTCCACTGTCCCTG, -0.211.

The sequence TACATTTCTATGCACAGCGGGT had a sensor-assay potency score (higher = more potent) of -1.13. Same read-out and setting: with TTGGACTGTACGAATGTCCGTA the figure was 0.552; with TAAGAAAGCAACTCCATTCTTG, 0.182.

In the case of TTCGGTAACTGTCAACCTCTTC, the sensor-assay potency score (higher = more potent) was -0.589.

As for TTCATGTAGGTGGTGTAGCTGT, the sensor-assay potency score (higher = more potent) is -0.772.

Another assay concerns the target ACAD10. The assay is described as above. The settings on record: shRNA.
As for TAATCCTGAACTCCCTCTCTAT, the sensor-assay potency score (higher = more potent) was -1.27. Same read-out and setting: for TTCACAGAGATCAAGAACGTTA the value was 0.0116; for TATGACATAGAAGCTGTCCTCC, 1.02.

TTCCAGTCCATACACCGTCAGA came in with a sensor-assay potency score (higher = more potent) of -1.34. In the case of TTCAGCTTTGGCTTTCTCCTTG, the sensor-assay potency score (higher = more potent) is -0.097. The same measure, in the same setting: for TTTCAGAGCAAAGTCTCCCAAA the value was -1.07. The sequence TTTCATAATCCTGAACTCCCTC registered a sensor-assay potency score (higher = more potent) of -0.41.

(Values after the OligoGym collection.)
Further: reference of the scale not given here.
